Measured values taken from PubChem BioAssay AID1159580 (chemical genetic matrix, 2015).
Several values for one entry are separate records, joined by “and”; a condition that tells them apart may be missing. Identical values can stand only once. Screen size: about 5,500 compounds; about 2,000 (36%) were called active. About 18% were inconclusive and are not listed. Cut-off read from the data, not from the text of the source: active = normalized growth mostly below about 0.91 (no sharp cut-off); inconclusive = no clear call, values can overlap the other calls; inactive = mostly above about 0.92. Some of the results follow.

Assay: chemical genetic growth profiling, strain panel (AID 1159580);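 note: tested at 20 µM; growth read once vehicle control cultures reached saturation at 30 °C; 1 = growth at the plate median or of vehicle wells; lower values mean less growth of the strain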
Conditions: growth OD

Measured: normalized growth

Nc1nc(N)c2nc(CNc3ccc(C(=O)NC(CCC(=O)O)C(=O)O)cc3)cnc2n1 (stereo unspecified)
inactive: S. cerevisiae deletion strains, locus YKL009W, strain mrt4, active compounds read low 0.972 | S. cerevisiae deletion strains, locus YKL068W, active compounds read low 0.981 | S. cerevisiae deletion strains, locus YKL085W, strain MDH1 (second series), active compounds read low 0.986 | S. cerevisiae deletion strains, locus YKL085W, strain MDH1, active compounds read low 0.986 | S. cerevisiae deletion strains, locus YKL160W, strain elf1, active compounds read low 0.968 | S. cerevisiae deletion strains, locus YKL190W, strain CNB1, active compounds read low 1.01 | S. cerevisiae deletion strains, locus YKR001C, strain vps1, active compounds read low 0.989 | S. cerevisiae deletion strains, locus YKR026C, strain gcn3, active compounds read low 0.997 | S. cerevisiae deletion strains, locus YKR091W, strain srl3, active compounds read low 0.99 | S. cerevisiae deletion strains, locus YLL001W, strain dnm1, active compounds read low 0.941 | S. cerevisiae deletion strains, locus YLL026W, active compounds read low 0.996 | S. cerevisiae deletion strains, locus YLL041C, strain sdh2, active compounds read low 0.971 | S. cerevisiae deletion strains, locus YLR027C, strain aat2, active compounds read low 1 | S. cerevisiae deletion strains, locus YLR039C, strain RIC1, active compounds read low 1.01 | S. cerevisiae deletion strains, locus YLR058C, strain SHM2, active compounds read low 1 | S. cerevisiae deletion strains, locus YLR102C, strain apc9, active compounds read low 0.972 | S. cerevisiae deletion strains, locus YLR221C, strain rsa3, active compounds read low 1.06 | S. cerevisiae deletion strains, locus YLR258W, strain gsy2, active compounds read low 0.974 | S. cerevisiae deletion strains, locus YLR262C, strain YPT6 (second series), active compounds read low 1.03 | S. cerevisiae deletion strains, locus YLR262C, strain YPT6, active compounds read low 0.952 | S. cerevisiae deletion strains, locus YLR268W, strain sec22, active compounds read low 0.977 | S. cerevisiae deletion strains, locus YLR320W, strain mms22, active compounds read low 1.05 | S. cerevisiae deletion strains, locus YLR330W, strain CHS5, active compounds read low 1.01 | S. cerevisiae deletion strains, locus YLR342W, strain FKS1 (second series), active compounds read low 1.07 | S. cerevisiae deletion strains, locus YLR342W, strain FKS1, active compounds read low 1.01 | S. cerevisiae deletion strains, locus YLR357W, strain rsc2, active compounds read low 0.963 | S. cerevisiae deletion strains, locus YLR370C, strain arc18, active compounds read low 0.99 | S. cerevisiae deletion strains, locus YLR371W, strain rom2, active compounds read low 0.973 | S. cerevisiae deletion strains, locus YLR384C, strain iki3, active compounds read low 0.988 | S. cerevisiae deletion strains, locus YLR418C, strain cdc73, active compounds read low 1.02 | S. cerevisiae deletion strains, locus YML016C, strain PPZ1, active compounds read low 0.992 | S. cerevisiae deletion strains, locus YML032C, strain rad52, active compounds read low 1.01 | S. cerevisiae deletion strains, locus YML120C, strain ndi1, active compounds read low 0.979 | S. cerevisiae deletion strains, locus YML124C, strain tub3, active compounds read low 0.988 | S. cerevisiae deletion strains, locus YMR058W, strain fet3, active compounds read low 0.984 | S. cerevisiae deletion strains, locus YMR078C, strain ctf18, active compounds read low 0.974 | S. cerevisiae deletion strains, locus YMR125W, strain sto1, active compounds read low 0.967 | S. cerevisiae deletion strains, locus YMR129W, active compounds read low 1 | S. cerevisiae deletion strains, locus YMR205C, strain PFK2, active compounds read low 0.965 | S. cerevisiae deletion strains, locus YMR223W, strain ubp8, active compounds read low 0.989 | S. cerevisiae deletion strains, locus YMR231W, strain pep5, active compounds read low 1 | S. cerevisiae deletion strains, locus YMR263W, strain SAP30, active compounds read low 0.99 and 1 | S. cerevisiae deletion strains, locus YMR307W, strain GAS1, active compounds read low 1.16 | S. cerevisiae deletion strains, locus YNL067W, strain RPL9B, active compounds read low 0.975 | S. cerevisiae deletion strains, locus YNL071W, strain lat1, active compounds read low 0.998 | S. cerevisiae deletion strains, locus YNL128W, strain TEP1, active compounds read low 1 | S. cerevisiae deletion strains, locus YNL153C, strain GIM3, active compounds read low 1 | S. cerevisiae deletion strains, locus YNL175C, strain NOP13, active compounds read low 0.989 | S. cerevisiae deletion strains, locus YNL197C, strain WHI3, active compounds read low 0.956 | S. cerevisiae deletion strains, locus YNL209W, strain ssb2, active compounds read low 0.987 | S. cerevisiae deletion strains, locus YNL224C, strain SQS1, active compounds read low 0.981 | S. cerevisiae deletion strains, locus YNL233W, strain BNI4, active compounds read low 1.01 | S. cerevisiae deletion strains, locus YNL248C, strain rpa49, active compounds read low 1.02 | S. cerevisiae deletion strains, locus YNL250W, strain rad50, active compounds read low 0.945 | S. cerevisiae deletion strains, locus YNL271C, strain bni1, active compounds read low 0.984 | S. cerevisiae deletion strains, locus YNL298W, strain CLA4, active compounds read low 0.995 | S. cerevisiae deletion strains, locus YNL307C, strain MCK1, active compounds read low 0.977 | S. cerevisiae deletion strains, locus YNL322C, strain KRE1 (second series), active compounds read low 0.976 | S. cerevisiae deletion strains, locus YNL322C, strain KRE1, active compounds read low 0.998 and 1.01 | S. cerevisiae deletion strains, locus YNR049C, strain mso1, active compounds read low 0.987 | S. cerevisiae deletion strains, locus YNR052C, strain pop2, active compounds read low 0.991 | S. cerevisiae deletion strains, locus YOL006C, strain TOP1, active compounds read low 0.981 | S. cerevisiae deletion strains, locus YOL012C, strain htz1 0.761 | S. cerevisiae deletion strains, locus YOL147C, strain pex11, active compounds read low 0.998 | S. cerevisiae deletion strains, locus YOR001W, strain rrp6, active compounds read low 1.01 | S. cerevisiae deletion strains, locus YOR061W, strain CKA2, active compounds read low 0.99 | S. cerevisiae deletion strains, locus YOR069W, strain VPS5, active compounds read low 0.992 | S. cerevisiae deletion strains, locus YOR070C, strain gyp1, active compounds read low 0.997 | S. cerevisiae deletion strains, locus YOR080W, strain dia2, active compounds read low 1.01 | S. cerevisiae deletion strains, locus YOR083W, strain WHI5 (second series), active compounds read low 1 | S. cerevisiae deletion strains, locus YOR083W, strain WHI5, active compounds read low 0.967 | S. cerevisiae deletion strains, locus YOR106W, strain vam3, active compounds read low 0.94 | S. cerevisiae deletion strains, locus YOR136W, strain idh2, active compounds read low 0.994 | S. cerevisiae deletion strains, locus YOR144C, strain elg1, active compounds read low 1 | S. cerevisiae deletion strains, locus YOR184W, strain ser1, active compounds read low 0.99 | S. cerevisiae deletion strains, locus YOR265W, strain rbl2, active compounds read low 0.989 | S. cerevisiae deletion strains, locus YOR270C, strain vph1, active compounds read low 1.05 | S. cerevisiae deletion strains, locus YOR290C, strain snf2, active compounds read low 0.933 | S. cerevisiae deletion strains, locus YOR316C, strain cot1, active compounds read low 0.986 | S. cerevisiae deletion strains, locus YPL051W, strain arl3, active compounds read low 1 | S. cerevisiae deletion strains, locus YPL055C, strain LGE1, active compounds read low 1.02 and 0.989 | S. cerevisiae deletion strains, locus YPL078C, strain atp4, active compounds read low 0.955 | S. cerevisiae deletion strains, locus YPL106C, strain sse1, active compounds read low 0.956 | S. cerevisiae deletion strains, locus YPL240C, strain hsp82, active compounds read low 0.992 | S. cerevisiae deletion strains, locus YPL241C, strain CIN2, active compounds read low 1.01 | S. cerevisiae deletion strains, locus YPR119W, strain clb2, active compounds read low 0.987 | S. cerevisiae deletion strains, locus YPR141C, strain kar3, active compounds read low 0.98 | S. cerevisiae deletion strains, locus YPR163C, strain tif3, active compounds read low 1 | S. cerevisiae deletion strains, locus YPR167C, strain met16, active compounds read low 0.989 | S. cerevisiae deletion strains, strain wtn01, active compounds read low 0.965 | S. cerevisiae strains, strain wild type, active compounds read low 1.01
